In all, about 260,000 compounds went through this assay and about 1,500 (0.58%) were called active. Inconclusive results (about 5%) are left out.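 How the source made its calls: active means inhibition above a set limit at one or more doses, reproduced on every date tested; inconclusive means results disagree between test dates, or hit never tested in dose response; inactive means the rest.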 These entries were drawn from the full list. Measured potencies and affinities stand elsewhere.
molecular target: Virion infectivity factor (Human immunodeficiency virus type 1 group M subtype B (isolate BH10)) + Virion infectivity factor (Human immunodeficiency virus type 1 group M subtype B (isolate BRU/LAI)) + Virion infectivity factor (Human immunodeficiency virus type 1 group M subtype B (isolate PCV12)) + Virion infectivity factor (Human immunodeficiency virus type 1 group M subtype B (isolate HXB2)) + DNA dC->dU-editing enzyme APOBEC-3G (Homo sapiens) (UniProt P69720+P69721+P69722+P69723+Q9HC16); assay: HIV-1 Vif–A3G interaction blockers – biochemical, TR-FRET, GST-Vif 1-94, biotin-A3G peptide, dose response retest, primary screen (AID 1117319); settings: TR-FRET GST-Vif / biotin-A3G peptide binding; stronger effect = higher value;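 further: Vif residues 1-94 fused to GST binding biotinylated APOBEC3G peptide 110-148; 0% = full assay without inhibitor and 100% = GST in place of GST-Vif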

| SMILES | inhibition |
| --- | --- |
| O=C(NCCc1ccccc1)C1CCN(S(=O)(=O)c2cccc3nsnc23)CC1 | -0.39% (inactive) |
| N#C/C(=C/c1ccc(N2CCCCCC2)o1)c1ccc(Cl)cc1 | 17.8% (inactive) |
| N#C/C(=C/c1ccc(N2CCCCCC2)o1)c1ccc(F)cc1 | 5.86% (inactive) |
| Cc1ccc(/C=C/C(=O)NCCCn2ccnc2)cc1 | -9.33% (inactive) |
| CN(C)c1cc(Nc2cccc(O)c2)c([N+](=O)[O-])c2nonc12 | -10.7% (inactive) |
| O=[N+]([O-])c1c(Nc2ccccn2)cc(Cl)c2nonc12 | 10.6% (inactive) |
| O=[N+]([O-])c1c(Nc2ccccc2O)ccc2nonc12 | 1.82% (inactive) |
| CC(=O)Nc1ccc(Nc2cc(N(C)C)c3nonc3c2[N+](=O)[O-])cc1 | 0.25% (inactive) |
| CC(C)CC(=O)Nc1ccnn1C1CCN(C(=O)c2ccccc2F)CC1 | -2.89% (inactive) |
| CCOC(=O)c1c(/N=C/N(C)C)sc(C)c1C | -7.57% (inactive) |
| O=C(CCCN1C(=O)c2ccccc2C1=O)N1CCc2ccccc2C1 | -3.95% (inactive) |
| CN1CCN(C(=O)CN2C(=O)CC(C)(C)S(=O)(=O)c3ccccc32)CC1 | -1.94% (inactive) |
| O=C(NCCc1ccccc1Cl)c1cc(COc2ccc(F)cc2F)on1 | 2.92% (inactive) |
| O=C(COc1ccc(-c2nnco2)cc1)Nc1ccc(F)c(Cl)c1 | -11.6% (inactive) |
| CCNC(=O)c1cc2c(=O)n3cccc(C)c3nc2n(CCc2ccccc2)c1=N | -4.24% (inactive) |
| N=c1c(C(=O)NCc2ccco2)cc2c(=O)n3ccccc3nc2n1CCc1ccccc1 | 19.6% (inactive) |
| CCOc1cc(N2CCOCC2)c(OCC)cc1NC(=O)CSc1nc(N)cc(=O)[nH]1 | -6.18% (inactive) |
| CCN(CC)S(=O)(=O)c1ccc(N2CCOCC2)c(NS(=O)(=O)c2ccc(Cl)s2)c1 | 7% (inactive) |
| CCOc1cc(N2CCOCC2)c(OCC)cc1NS(=O)(=O)c1ccc2c(c1)CC(=O)N2 | 9.5% (inactive) |
| CCOc1cc(N2CCOCC2)c(OCC)cc1NC(=O)C(C)C | 32.2% (inactive) |
| CCOc1cc(N2CCOCC2)c(OCC)cc1NC(=O)C(C)(C)C | 31% (inactive) |
| CCOc1cc(N2CCOCC2)c(OCC)cc1NC(=O)CSc1ncccn1 | -9.38% (inactive) |
| CC1CCCC(C)N1C(=O)COc1cccc(Oc2ccccc2)c1 (stereo not drawn) | -6.13% (inactive) |

| SMILES | inhibition |
| --- | --- |
| O=C(Oc1cc(-c2ccccc2)no1)c1cccc(C(F)(F)F)c1 | 12% (inactive) |
| CCCN(CC(=O)Nc1ccccc1C)C(=O)c1ccc(C)c(S(=O)(=O)N2CCCCC2)c1 | -7.29% (inactive) |
| COc1ccc(C(=O)NCc2cccnc2)cc1Br | 7.76% (inactive) |
| CCCCn1c(N)c(N(CC)C(=O)/C=C/c2ccco2)c(=O)[nH]c1=O | -7.61% (inactive) |
| Cn1nnc(NC(=O)/C=C/c2ccco2)n1 | 11.5% (inactive) |
| COC(=O)C(=C/C=C/c1ccco1)C(=O)OC | 32.7% (inactive) |
| CCCCN1C(=O)NC(NC(=O)c2ccco2)(C(F)(F)F)C1=O (stereo not drawn) | -1.08% (inactive) |
| CC1Cc2c([nH]c3ccccc23)C(=O)N1 (stereo not drawn) | 0.31% (inactive) |
| COc1c2ccoc2c(OC(C)=O)c2oc(C)cc(=O)c12 | 0.13% (inactive) |
| COC(=O)Cn1cnc2c1c(=O)n(C)c(=O)n2C | 1.38% (inactive) |
| Cc1csc(NC(=O)C2CCCCN2S(=O)(=O)c2ccccc2)n1 (stereo not drawn) | 1.7% (inactive) |
| O=C(CSc1n[nH]c(-c2ccco2)n1)Nc1ccccc1 | 5.48% (inactive) |
| CC(=O)c1ccc(NC(=O)CSc2ccc(-c3ccco3)nn2)cc1 | -1.56% (inactive) |
| COc1cccc(NC(=O)CSc2nc(N)cc(N)n2)c1 | 3.65% (inactive) |
| CCc1nnc(SCC(=O)Nc2ccc(C(C)=O)cc2)nc1CC | 2.81% (inactive) |
| COc1cccc(NC(=O)CSc2ccc(-c3ccco3)nn2)c1 | 3.97% (inactive) |
| Cc1ccc(NC(=O)CSc2nnc(-c3ccco3)c(-c3ccco3)n2)cc1 | 25.5% (inactive) |
| COc1ccc(CCNC(=O)COC(=O)/C=C/c2ccc(OCC#N)c(OC)c2)cc1OC | 5.39% (inactive) |
| CC(=O)Nc1ccc(NC(=O)Cn2ccc([N+](=O)[O-])n2)cc1 | 11.7% (inactive) |
| COc1cccc(C2CC(c3cccs3)=NN2C(=O)CSC2=NN3CCCC(=O)N=C3S2)c1OC (stereo not drawn) | 0.81% (inactive) |
| O=C(c1ccco1)N1CCN(Cc2cc(=O)c(OCc3cccc(F)c3)co2)CC1 | -1.67% (inactive) |
| O=[N+]([O-])c1ccc(-c2nc(=S)c3c(o2)CCCC3)cc1 | 0.66% (inactive) |
| S=c1nc(-c2ccccc2)oc2c1CCCC2 | 2.15% (inactive) |

| SMILES | inhibition |
| --- | --- |
| Cc1nc2oc3ccccc3c(=O)c2cc1C(=O)O | -10.2% (inactive) |
| Cc1ccc(C)c(N2CCN(S(=O)(=O)c3ccc4c(c3)CCC(=O)N4)CC2)c1 | 24.6% (inactive) |
| COc1ccc(C(=O)COC(=O)CNC(=O)c2ccc(Cl)cc2Cl)c(OC)c1 | 3.17% (inactive) |
| Cc1cc(C)cc(NC(=O)CSCc2cnn(-c3ccccc3)c2-n2cccc2)c1 | -0.62% (inactive) |
| CCOc1ccc(NC(=O)CSCc2cnn(-c3ccccc3)c2-n2cccc2)cc1 | -1.2% (inactive) |
| O=C(NCCn1ccc2ccccc21)C1CCCCC1 | -2.31% (inactive) |
| Cc1cc2ccccc2n1CCNC(=O)C1CCCC1 | 23.5% (inactive) |
| CC(C)CC(=O)NCc1ccc2[nH]c3c(c2c1)CCCC3 | 5.99% (inactive) |
| O=C(CCN1CCC(c2ccc(Cl)s2)=N1)c1ccc(Cl)s1 | -2.16% (inactive) |
| CC(=O)NCC(=O)NC(Cc1ccccc1)C(N)=O (stereo not drawn) | 18.9% (inactive) |
| COc1cc(/C=C(\C#N)C(=O)N2CCOCC2)cc(Br)c1O | -3.89% (inactive) |
| NC(=O)/C(=C\c1ccco1)NC(=O)c1ccco1 | 13.1% (inactive) |
| CC(=C\C(=O)O)/C(=C/c1ccco1)C(=O)O | 29.9% (inactive) |
| Cc1ccc2sc(N(CCCN(C)C)C(=O)c3ccc(S(=O)(=O)N4CCOCC4)cc3)nc2c1C | 7.87% (inactive) |
| COc1cc(CNC(C)(C)CO)cc(Br)c1OCc1ccccc1 | 14.2% (inactive) |
| CCOc1ccccc1CNc1ccc(O)cc1 | -1.14% (inactive) |
| Fc1cccc(COc2ccccc2CNc2ccccc2)c1 | 8.86% (inactive) |
| C=CCOc1c(CNc2ccc(C(=O)O)cc2)cccc1OCC | 5.17% (inactive) |
| CCOc1cc(CNc2ccccc2)cc(Br)c1OCc1ccc(F)cc1 | -2.02% (inactive) |
| O=C(O)c1ccc(CNCc2cccc(OCc3ccc(F)cc3)c2)cc1 | -2.79% (inactive) |
| O=[N+]([O-])c1ccc(COc2cccc(CNc3ccc(F)cc3)c2)cc1 | 26.4% (inactive) |
| CCOc1cccc(CNn2cnnc2)c1OCc1ccccc1Cl | 3.09% (inactive) |
